Out of some 39,000 compounds screened, about 3,300 (8.5%) were called active. Many of the other results were omitted from the sample, so actives are more common in it than they were.
These compounds were tested on HepG2 (assay: cytotoxicity call (relative viability < 0.9)). Settings: 10 µM.

Row | Structure (SMILES) | cytotoxicity call
1 | COc1ccc2c(c1)c(-c1ccccc1)nn2-c1ccc(C)cc1 | inactive
2 | CC(C)C(=O)N1CC[C@H]2CN(CC(=O)N(C)C)S(=O)(=O)[C@@H]2CC1 | inactive
3 | O=C(C[C@H]1C[C@H]2c3cc(NS(=O)(=O)c4ccc(F)cc4)ccc3O[C@H]2[C@@H](CO)O1)NCc1ccccn1 | inactive
4 | C[C@H]1CN([C@@H](C)CO)C(=O)c2cccc(NS(=O)(=O)c3cn(C)cn3)c2O[C@@H]1CN(C)Cc1ccc(C(=O)O)cc1 | inactive
5 | C[C@H]1CCCCO[C@H](CN(C)C(=O)Nc2cccc3ccccc23)[C@@H](C)CN([C@@H](C)CO)C(=O)c2cc(NS(=O)(=O)c3cccs3)ccc2O1 | active
6 | O=C(O)c1cc(N=Nc2ccc(S(=O)(=O)Nc3ccccn3)cc2)ccc1O | inactive
7 | C[C@H](CO)N1C[C@H](C)[C@H](CN(C)C(=O)c2cnccn2)Oc2ncc(/C=C/c3ccccc3)cc2C1=O | inactive
8 | COc1ccc(CN(C)C[C@@H]2OCCCC[C@@H](C)Oc3ccc(NC(=O)Cc4ccccc4)cc3C(=O)N([C@H](C)CO)C[C@H]2C)cc1 | inactive
9 | C[C@H]1CCCCO[C@@H](CN(C)Cc2ccc(C(F)(F)F)cc2)[C@@H](C)CN([C@@H](C)CO)C(=O)c2cc(NC(=O)Nc3ccccc3)ccc2O1 | active
10 | C[C@H](CO)N1C[C@H](C)[C@H](CN(C)Cc2ccccc2F)Oc2cc(C#CC3CC3)ccc2S1(=O)=O | inactive
11 | COc1ccc(CN(C)C[C@H]2Oc3ccc(NC(=O)CCCCCC(=O)Nc4ccccc4N)cc3CC(=O)N([C@@H](C)CO)C[C@H]2C)cc1 | active
12 | Cc1noc(C)c1NC(=O)N[C@@H]1CC[C@H](CC(=O)NCCCN(C)C)O[C@H]1CO | inactive
13 | COc1ccc(NC(=O)Nc2ccc3c(c2)CC(=O)N([C@@H](C)CO)C[C@@H](C)[C@H](CN(C)Cc2ccc(Cl)c(Cl)c2)O3)cc1 | inactive
14 | C[C@@H]1CN([C@H](C)CO)C(=O)c2cc(NS(=O)(=O)c3ccc(F)cc3)ccc2O[C@@H](C)CCCCO[C@H]1CN(C)C(=O)Nc1ccccc1 | active
15 | C[C@@H]1CN([C@H](C)CO)C(=O)Cc2cc(NC(=O)Cc3ccccc3)ccc2O[C@@H]1CN(C)S(=O)(=O)c1ccc(F)cc1 | inactive
16 | CO[C@H]1O[C@H](COS(=O)(=O)O)[C@@H](O[C@@H]2O[C@@H](C(=O)O)[C@@H](OC)[C@H](O)[C@H]2OS(=O)(=O)O)[C@H](O)[C@H]1NS(=O)(=O)O | inactive
17 | COc1ccc(C(C)(C)N)cc1OC | inactive
18 | CN1CCN(C(=O)C[C@H]2CC[C@@H](NC(=O)c3ccc4c(c3)OCO4)[C@H](CO)O2)CC1 | inactive
19 | C[C@@H]1CCCCO[C@H](CN(C)S(=O)(=O)c2ccc(F)cc2)[C@H](C)CN([C@H](C)CO)C(=O)c2cc(NS(=O)(=O)c3ccc(Cl)cc3)ccc2O1 | inactive
20 | CCC[C@@H](O)C#Cc1cnc2c(c1)C(=O)N([C@H](C)CO)C[C@H](C)[C@H](CN(C)S(=O)(=O)c1cccs1)O2 | inactive
21 | CC(C)NC(=O)N(C)C[C@@H]1Oc2ccc(NC(=O)C3CCCCC3)cc2CC(=O)N([C@@H](C)CO)C[C@@H]1C | inactive

Row | Structure (SMILES) | cytotoxicity call
22 | CON=C(C(=O)NC1C(=O)N2C(C(=O)O)=C(CSC(=O)c3ccco3)CSC12)c1csc(N)n1.Cl (configuration not stated) | inactive
23 | COc1ccc(CN(C)C[C@H]2Oc3ccc(NC(=O)Nc4ccc(C(F)(F)F)cc4)cc3CC(=O)N([C@@H](C)CO)C[C@H]2C)cc1 | active
24 | CC(C)CC#Cc1ccc2c(c1)O[C@H](CN(C)C(=O)C1CCOCC1)[C@@H](C)CN([C@H](C)CO)S2(=O)=O | inactive
25 | COc1cccc(C(=O)c2ccccc2)c1 | inactive
26 | C[C@H](CO)N1C[C@H](C)[C@@H](CN(C)C(=O)c2ccncc2)Oc2ncc(C#CC3CCCCC3)cc2C1=O | inactive
27 | C[C@@H]1CN([C@@H](C)CO)C(=O)c2cccc(NC(=O)Nc3ccc4c(c3)OCO4)c2O[C@H]1CN(C)S(=O)(=O)c1cn(C)cn1 | inactive
28 | C[C@@H]1CN([C@H](C)CO)C(=O)c2cc(NC(=O)Nc3ccc(C(F)(F)F)cc3)ccc2O[C@H]1CN(C)C(=O)Nc1ccc2c(c1)OCO2 | inactive
29 | C=CCNC1=C2C[C@H](C)C[C@H](OC)[C@@H](O)[C@H](C)/C=C(\C)[C@H](OC(N)=O)[C@H](OC)/C=C/C=C(\C)C(=O)NC(=CC1=O)C2=O | active
30 | C[C@H](CO)N1C[C@H](C)[C@H](CN(C)Cc2ccc(Oc3ccccc3)cc2)Oc2ccc(NC(=O)Cc3ccccc3)cc2C1=O | inactive
31 | COc1ccc(NC(=O)Nc2cccc3c2O[C@@H](CN(C)Cc2ccc(-c4ccccc4)cc2)[C@H](C)CN([C@H](C)CO)C3=O)cc1 | active
32 | C[C@@H]1CCCCO[C@H](CN(C)Cc2ccc(C(F)(F)F)cc2)[C@H](C)CN([C@H](C)CO)C(=O)c2cc(NC(=O)Nc3ccc(C(F)(F)F)cc3)ccc2O1 | active
33 | COc1ccccc1CNC(=O)C[C@H]1C[C@H]2c3cc(NC(=O)Cc4ccncc4)ccc3O[C@H]2[C@@H](CO)O1 | inactive
34 | C[C@H](CO)N1C[C@H](C)[C@@H](CN(C)S(C)(=O)=O)Oc2ccc(NC(=O)Cn3cnnn3)cc2C1=O | inactive
35 | COc1ccc(CN(C)C[C@@H]2Oc3c(NS(=O)(=O)c4cn(C)cn4)cccc3C(=O)N([C@@H](C)CO)C[C@H]2C)cc1 | inactive
36 | CC(C)c1c(C(=O)Nc2ccccc2)c(-c2ccccc2)c(-c2ccc(F)cc2)n1CC[C@@H](O)C[C@@H](O)CC(=O)O | inactive
37 | Cc1n[nH]c(NCc2ccco2)nc1=O | inactive
38 | Cc1noc(C)c1NC(=O)Nc1ccc2c(c1)C(=O)N([C@H](C)CO)C[C@@H](C)[C@@H](CN(C)CC1CCCCC1)OCCCC[C@H](C)O2 | inactive
39 | CC(=O)n1cc([C@@H]2C=C(C(=O)N3CCN(Cc4ccc5c(c4)OCO5)CC3)O[C@H](OCc3ccc(COC(=O)NCCCCCC(=O)NO)cc3)C2)c2ccccc21 | inactive
40 | C[C@@H]1CN([C@@H](C)CO)C(=O)c2cc(NC(=O)Cn3cnnn3)ccc2O[C@H]1CN(C)Cc1ccc(-c2ccccc2)cc1 | inactive
41 | OC[C@@H]1CCCCN1 | inactive
42 | COC(=O)C[C@H]1CC[C@@H]2[C@H](COC[C@@H](O)CN2S(=O)(=O)c2cn(C)cn2)O1 | inactive

Row | Structure (SMILES) | cytotoxicity call
43 | C[C@@H]1CN([C@H](C)CO)C(=O)c2cccc(NC(=O)Nc3ccc4c(c3)OCO4)c2O[C@H]1CN(C)Cc1ccc(Cl)c(Cl)c1 | inactive
44 | C[C@@H]1CN([C@H](C)CO)C(=O)c2cc(NC(=O)CCC(F)(F)F)ccc2O[C@H]1CN(C)S(=O)(=O)c1cn(C)cn1 | inactive
45 | Cc1ccc(S(=O)(=O)N(C)C[C@H]2Oc3cc(C#Cc4ccncc4)ccc3S(=O)(=O)N([C@H](C)CO)C[C@@H]2C)cc1 | active
46 | C[C@@H]1CN([C@@H](C)CO)C(=O)c2cc(NC(=O)Nc3ccc(C(F)(F)F)cc3)ccc2O[C@@H](C)CCCCO[C@@H]1CN(C)C(=O)Nc1cccc2ccccc12 | inactive
47 | COC(=O)C1=CO[C@@H](O[C@@H]2O[C@H](CO)[C@@H](O)[C@H](O)[C@H]2O)[C@@H]2[C@@](C)(O)[C@@H](OC(=O)/C=C/c3ccc(O)cc3)C[C@]12O | inactive
48 | C[C@H](CO)N1C[C@H](C)[C@H](CN(C)C(=O)c2ccccc2)OCCCC[C@H](C)Oc2ccc(NC(=O)Cc3ccccc3)cc2C1=O | inactive
49 | C[C@@H]1CCCCO[C@H](CN(C)C(=O)C2CCCCC2)[C@@H](C)CN([C@@H](C)CO)C(=O)c2cc(NC(=O)NC3CCCCC3)ccc2O1 | inactive
50 | Cl.NC[C@H](N)C(=O)O | inactive
51 | C[C@H](O)C#Cc1ccc2c(c1)O[C@@H](CN(C)C(=O)Nc1ccccc1)[C@@H](C)CN([C@@H](C)CO)S2(=O)=O | inactive
52 | CCCN(C)C[C@H]1OCCCC[C@@H](C)Oc2ccc(NC(=O)c3ccccc3)cc2C(=O)N([C@H](C)CO)C[C@H]1C | inactive
53 | C[C@@H]1CN([C@H](C)CO)C(=O)c2cc(C#Cc3ccccn3)cnc2O[C@H]1CN(C)C(=O)CCN1CCCCC1 | inactive
54 | O=C(CCCCCNC(=O)OCc1ccc(CO[C@@H]2C[C@H](C3CCCCC3)C=C(C(=O)N3CCN(Cc4ccccc4)CC3)O2)cc1)NO | inactive
55 | Cc1noc(C)c1S(=O)(=O)N(C)C[C@@H]1Oc2ccc(NS(=O)(=O)c3ccc(Cl)cc3)cc2CC(=O)N([C@@H](C)CO)C[C@@H]1C | inactive
56 | Cc1ccc(S[C@]2(C(=O)NC3CC3)CC(=O)N(C3CCCCC3)[C@@H]2c2ccc(CO)cc2I)cc1 | inactive
57 | C=CCC[C@H](Cc1ccc(F)cc1)C(=O)OC[C@@H](Cc1c[nH]c2ccccc12)NC(=O)[C@H](CC=C)CC(=O)N[C@@H](CO)Cc1ccccc1 | active
58 | C[C@H]1CCCCO[C@H](CN(C)S(C)(=O)=O)[C@@H](C)CN([C@@H](C)CO)C(=O)c2cc(NS(=O)(=O)c3cn(C)cn3)ccc2O1 | inactive
59 | C[C@H]1CCCCO[C@H](CN(C)S(=O)(=O)c2cn(C)cn2)[C@@H](C)CN([C@@H](C)CO)C(=O)c2cc(NS(C)(=O)=O)ccc2O1 | inactive
60 | C[C@@H]1CN([C@@H](C)CO)C(=O)c2cccc(NC(=O)Nc3cccc4ccccc34)c2O[C@H]1CN(C)S(=O)(=O)c1cccs1 | inactive
61 | C[C@@H]1CN([C@@H](C)CO)C(=O)c2cc(NC(=O)Nc3cccc4ccccc34)ccc2O[C@H]1CN(C)CC1CCCCC1 | inactive
62 | COc1ccc(S(=O)(=O)Nc2ccc3c(c2)C(=O)N([C@@H](C)CO)C[C@@H](C)[C@H](CN(C)C(=O)c2ccccc2)OCCCC[C@H](C)O3)cc1 | inactive

— the antibiotic and cytotoxicity screens of Wong et al. (2023)
